Values without a mark were called inactive. Calls follow the shape of the dose curve; as a rule, active = well fitted curve in the direction sought with a large enough effect; inconclusive = small, poorly fitted or top-dose-only effect, or another doubt; inactive = no such curve, though single readings can be large; an effect the other way counts as inactive or inconclusive. Results filed as inconclusive are left out.
target: Guanine nucleotide-binding protein G(i) subunit alpha-1 (Homo sapiens) (UniProt P63096); assay: qHTS Assay for Inhibitors of RGS12 GoLoco Motif Activity (Green Fluorophore) (AID 879); conditions: Galphai1/FITC-RGS12 GoLoco peptide, fluorescence polarization; series mostly up to 57.1 µM; activity, negative = inhibition: at the top concentration;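 also: 0% = labeled peptide with Gαi1 and full inhibition = labeled peptide alone without protein; negative values mean loss of peptide binding seen as reduced polarization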
Sequence (P63096 whole entry, looked up): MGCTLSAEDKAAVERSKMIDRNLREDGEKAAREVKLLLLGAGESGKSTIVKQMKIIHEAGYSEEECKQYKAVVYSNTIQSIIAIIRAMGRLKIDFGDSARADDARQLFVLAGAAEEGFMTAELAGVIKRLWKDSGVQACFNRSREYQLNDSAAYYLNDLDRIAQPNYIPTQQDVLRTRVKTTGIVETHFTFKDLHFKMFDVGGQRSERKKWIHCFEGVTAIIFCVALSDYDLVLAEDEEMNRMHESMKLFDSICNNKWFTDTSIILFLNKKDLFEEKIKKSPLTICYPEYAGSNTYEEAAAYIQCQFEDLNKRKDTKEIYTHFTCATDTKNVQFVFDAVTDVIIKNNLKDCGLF
Procedure, shortened: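 A drop in FITC polarization marked displacement of the FITC-tagged RGS12 GoLoco peptide (10 nM) from Gαi1 (50 nM). Compounds were incubated 10 min at room temperature in Tris pH 7.5 buffer containing 150 mM NaCl, 0.1 mM GDP and 0.05% NP40; unlabeled peptide titration served as control.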

| Compound | activity, negative = inhibition [%] |
| --- | --- |
| O=C(O)C1CCNCC1 | -24.7 |
| CCCCCCC/C=C\CCCCCCCCC(=O)O | -6.46 |
| CC(N)=O | 0.761 |
| N=C(N)c1ccc(OCCCCCOc2ccc(C(=N)N)cc2)cc1 (tested in a mixture with another compound) | -18.8 |
| N[C@@H](Cc1c[nH]c2ccccc12)C(=O)O | -5.56 |
| COc1ccccc1N1CCN(CCCNc2c(C)c(=O)n(C)c(=O)n2C)CC1 | -9.73 |
| N=C(N)c1ccc(N)cc1 | 0.388 |
| O=c1[nH]c2ccccc2c2ccccc12 | -12.4 |
| N[C@@H](CS(=O)O)C(=O)O | -12.2 |
| Clc1nccc2c1ccc1ccccc12 | -3.47 |
| COc1ccc(-c2ccc(N)[n+](CCCC(=O)O)n2)cc1 | 4.64 |
| OC1(c2ccc(Cl)cc2)CCN(Cc2c[nH]c3ccccc23)CC1 | 2.28 |
| NS(=O)(=O)c1cccc2c1c([N+](=O)[O-])cc1nc(O)c(O)nc12 | -18.4 |
| C[N+](C)(C)CC=O | 4.53 |

target: Cytochrome P450 2C9 (Homo sapiens) (UniProt P11712); assay: qHTS Assay for Inhibitors and Substrates of Cytochrome P450 2C9 (AID 883); conditions: recombinant CYP2C9, luciferin-H luminescence, 60 min; series mostly up to 57.1 µM; activity change, negative = inhibition: at the top concentration; also: % is scaled to controls: 0 for no effect and ±100 for the full control effect; nearly all actives have a fitted effect of over 60% in size
Sequence (P11712 whole entry, looked up): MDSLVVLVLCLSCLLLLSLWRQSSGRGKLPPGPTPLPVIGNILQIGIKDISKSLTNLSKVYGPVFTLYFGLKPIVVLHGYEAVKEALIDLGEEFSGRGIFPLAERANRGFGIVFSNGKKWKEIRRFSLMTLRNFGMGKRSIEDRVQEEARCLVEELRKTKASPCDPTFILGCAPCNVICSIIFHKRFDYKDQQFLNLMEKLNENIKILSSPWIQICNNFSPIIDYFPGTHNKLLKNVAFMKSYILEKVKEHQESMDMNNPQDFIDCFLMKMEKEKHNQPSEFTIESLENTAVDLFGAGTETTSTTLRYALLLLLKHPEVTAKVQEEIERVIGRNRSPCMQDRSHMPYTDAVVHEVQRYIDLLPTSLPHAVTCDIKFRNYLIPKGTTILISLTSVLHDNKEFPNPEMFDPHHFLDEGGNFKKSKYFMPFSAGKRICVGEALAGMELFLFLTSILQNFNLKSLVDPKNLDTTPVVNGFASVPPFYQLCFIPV
Procedure, shortened: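 Signal: luciferase luminescence reporting luciferin produced by CYP2C9. Conditions: 10nM enzyme, Luciferin-H 100uM at KM, 25mM KPO4, 37C, 60 min NADPH-driven reaction. Reference: 57uM sulphaphenazole as 100% inhibition.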

| Compound | activity change, negative = inhibition [%] |
| --- | --- |
| Nc1ccc2c3c(cccc13)C(=O)NC2=O | 43.3 |
| O=C(O)Cc1c[nH]c2ccc(O)cc12 | 31.1 |
| OC1(c2ccc(Cl)cc2)CCN(Cc2c[nH]c3ccccc23)CC1 | 31.8 |
